Holding throughout (assay): yeast three-hybrid, YBZ-1, SC-Leu-His + 0.5 mM 3-AT, 4 days
What all share (conditions): tags: N-Gal4 AD-HA kept; label: inside an RPR1-promoter hybrid RNA with tandem MS2 sites; ssRNA

The target in one assay is PUM1 PUF domain R5-RRR (Homo sapiens, UniProt Q14671 828-1176, C1007R;Q1011R). Summed up: (§1)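 Matching RNA elements and Pumilio-1 PUF domain libraries, randomized at the three base-contacting residues of every repeat, were co-expressed from a centromeric plasmid in strain YBZ-1 (LexA–MS2 coat fusion, HIS3 reporter). The repeat regions were PCR-amplified and Illumina-sequenced from cells grown four days on SC-Leu (input) or SC-Leu-His + 0.5 mM 3-AT (selection). The interaction score is the log change in variant frequency from input to selection. It is computed in log2, with a pseudocount of 1 for absent variants.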

The target in a further assay is PUM1 PUF domain R3-GRR (Homo sapiens, UniProt Q14671 828-1176, C935G;Q939R). Summed up:
as §1

The target in a further assay is PUM1 PUF domain R3-RSS (Homo sapiens, UniProt Q14671 828-1176, C935R;R936S;Q939S). Summed up: as §1
A further assay has as its target PUM1 PUF domain R1-YVR (Homo sapiens, UniProt Q14671 828-1176, S863Y;R864V;Q867R). In short, it runs like this: as §1
For another assay, the target named is PUM1 PUF domain R7-ATR (Homo sapiens, UniProt Q14671 828-1176, S1079A;N1080T;E1083R). In short, it runs like this:
as §1

Another assay deals with PUM1 PUF domain R4-WAS (Homo sapiens, UniProt Q14671 828-1176, N971W;H972A;Q975S). Summed up:
as §1

The target in another assay is PUM1 PUF domain R4-RGG (Homo sapiens, UniProt Q14671 828-1176, N971R;H972G;Q975G). In short, it runs like this: as §1
The next assay has as its target PUM1 PUF domain R5-LHA (Homo sapiens, UniProt Q14671 828-1176, C1007L;R1008H;Q1011A). Summed up:
as §1

The target in a further assay is PUM1 PUF domain R8-KFF (Homo sapiens, UniProt Q14671 828-1176, N1122K;Y1123F;Q1126F). In short, it runs like this: as §1
The next assay deals with PUM1 PUF domain R8-HFV (Homo sapiens, UniProt Q14671 828-1176, N1122H;Y1123F;Q1126V). Summed up: as §1
The target in the next assay is PUM1 PUF domain R1-KGV (Homo sapiens, UniProt Q14671 828-1176, S863K;R864G;Q867V). Summed up:
as §1

Another assay addresses PUM1 PUF domain R1-QFR (Homo sapiens, UniProt Q14671 828-1176, S863Q;R864F;Q867R). Summed up:
as §1

In a further assay the target is PUM1 PUF domain R1-KRK (Homo sapiens, UniProt Q14671 828-1176, S863K;Q867K). Summed up:
as §1

A further assay deals with PUM1 PUF domain R8-TFR (Homo sapiens, UniProt Q14671 828-1176, N1122T;Y1123F;Q1126R). In short, it runs like this:
as §1

The target of another assay is PUM1 PUF domain R8-RYE (Homo sapiens, UniProt Q14671 828-1176, N1122R;Q1126E). Summed up: as §1
The next assay deals with PUM1 PUF domain R4-EWH (Homo sapiens, UniProt Q14671 828-1176, N971E;H972W;Q975H). Summed up:
as §1

The target of the next assay is PUM1 PUF domain R7-RSQ (Homo sapiens, UniProt Q14671 828-1176, S1079R;N1080S;E1083Q). Summed up: as §1
The target of the next assay is PUM1 PUF domain R5-RTR (Homo sapiens, UniProt Q14671 828-1176, C1007R;R1008T;Q1011R). In short, it runs like this: as §1
The target of the next assay is PUM1 PUF domain R5-QPI (Homo sapiens, UniProt Q14671 828-1176, C1007Q;R1008P;Q1011I). Summed up: as §1
The target in the next assay is PUM1 PUF domain R3-YRD (Homo sapiens, UniProt Q14671 828-1176, C935Y;Q939D). In short, it runs like this: as §1
Sequence of PUM1 PUF domain R3-YRD (Q14671 828-1176 C935Y/Q939D): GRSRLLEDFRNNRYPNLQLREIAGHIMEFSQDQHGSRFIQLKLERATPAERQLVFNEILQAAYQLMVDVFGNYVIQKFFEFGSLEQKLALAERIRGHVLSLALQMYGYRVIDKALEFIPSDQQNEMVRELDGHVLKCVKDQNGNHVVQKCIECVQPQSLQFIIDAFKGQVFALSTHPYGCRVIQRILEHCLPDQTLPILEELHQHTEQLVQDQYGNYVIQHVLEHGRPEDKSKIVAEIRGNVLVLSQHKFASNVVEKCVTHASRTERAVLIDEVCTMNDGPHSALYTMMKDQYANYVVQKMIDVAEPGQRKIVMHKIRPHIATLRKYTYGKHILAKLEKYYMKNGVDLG

Sequence of PUM1 PUF domain R1-YVR (Q14671 828-1176 S863Y/R864V/Q867R): as the sequence (Q14671 828-1176 C935Y/Q939D) above, with S36Y, R37V, Q40R, Y108C, D112Q counted along it
Sequence of PUM1 PUF domain R4-WAS (Q14671 828-1176 N971W/H972A/Q975S): as the sequence (Q14671 828-1176 C935Y/Q939D) above, with Y108C, D112Q, N144W, H145A, Q148S counted along it
Sequence of PUM1 PUF domain R8-KFF (Q14671 828-1176 N1122K/Y1123F/Q1126F): as the sequence (Q14671 828-1176 C935Y/Q939D) above, with Y108C, D112Q, N295K, Y296F, Q299F counted along it
Sequence of PUM1 PUF domain R5-LHA (Q14671 828-1176 C1007L/R1008H/Q1011A): as the sequence (Q14671 828-1176 C935Y/Q939D) above, with Y108C, D112Q, C180L, R181H, Q184A counted along it
Sequence of PUM1 PUF domain R5-RRR (Q14671 828-1176 C1007R/Q1011R): as the sequence (Q14671 828-1176 C935Y/Q939D) above, with Y108C, D112Q, C180R, Q184R counted along it
Sequence of PUM1 PUF domain R4-RGG (Q14671 828-1176 N971R/H972G/Q975G): as the sequence (Q14671 828-1176 C935Y/Q939D) above, with Y108C, D112Q, N144R, H145G, Q148G counted along it
Sequence of PUM1 PUF domain R8-TFR (Q14671 828-1176 N1122T/Y1123F/Q1126R): as the sequence (Q14671 828-1176 C935Y/Q939D) above, with Y108C, D112Q, N295T, Y296F, Q299R counted along it
Sequence of PUM1 PUF domain R3-GRR (Q14671 828-1176 C935G/Q939R): as the sequence (Q14671 828-1176 C935Y/Q939D) above, with Y108G, D112R counted along it
Sequence of PUM1 PUF domain R1-QFR (Q14671 828-1176 S863Q/R864F/Q867R): as the sequence (Q14671 828-1176 C935Y/Q939D) above, with S36Q, R37F, Q40R, Y108C, D112Q counted along it
Sequence of PUM1 PUF domain R5-QPI (Q14671 828-1176 C1007Q/R1008P/Q1011I): as the sequence (Q14671 828-1176 C935Y/Q939D) above, with Y108C, D112Q, C180Q, R181P, Q184I counted along it
Sequence of PUM1 PUF domain R4-EWH (Q14671 828-1176 N971E/H972W/Q975H): as the sequence (Q14671 828-1176 C935Y/Q939D) above, with Y108C, D112Q, N144E, H145W, Q148H counted along it
Sequence of PUM1 PUF domain R1-KRK (Q14671 828-1176 S863K/Q867K): as the sequence (Q14671 828-1176 C935Y/Q939D) above, with S36K, Q40K, Y108C, D112Q counted along it
Sequence of PUM1 PUF domain R7-RSQ (Q14671 828-1176 S1079R/N1080S/E1083Q): as the sequence (Q14671 828-1176 C935Y/Q939D) above, with Y108C, D112Q, S252R, N253S, E256Q counted along it

As for “GGCUAGAACUAGUGGAUCCCCCGGCGCCCGGCGGCUCGAGCCCGGGUAAGUGUGAAUAGUCUGCAUGCCGCCGGGCGCCAUGCCUGCAGGUCGACUCUAGAAAACAUG”, the binding signal with PUM1 PUF domain R5-RRR is 1.36 log2 enrichment (interaction score).

Consider “GGCUAGAACUAGUGGAUCCCCCGGCGCCCGGCGGCUCGAGCCCGGGUAAGUGUAAUUAGUCUGCAUGCCGCCGGGCGCCAUGCCUGCAGGUCGACUCUAGAAAACAUG”, for which the binding signal is 2.87 log2 enrichment (interaction score) with PUM1 PUF domain R3-GRR and 3.63 log2 enrichment (interaction score) with PUM1 PUF domain R3-RSS.

In the case of “GGCUAGAACUAGUGGAUCCCCCGGCGCCCGGCGGCUCGAGCCCGGGUAAGUGUAAAUGGUCUGCAUGCCGCCGGGCGCCAUGCCUGCAGGUCGACUCUAGAAAACAUG”, the binding signal with PUM1 PUF domain R1-YVR was 3.38 log2 enrichment (interaction score).

For “GGCUAGAACUAGUGGAUCCCCCGGCGCCCGGCGGCUCGAGCCCGGGUAAGUUUAAAUAGUCUGCAUGCCGCCGGGCGCCAUGCCUGCAGGUCGACUCUAGAAAACAUG”, the binding signal in the assay with PUM1 PUF domain R7-ATR is 3.43 log2 enrichment (interaction score).

For “GGCUAGAACUAGUGGAUCCCCCGGCGCCCGGCGGCUCGAGCCCGGGUAAGUGUAAAUAGUCUGCAUGCCGCCGGGCGCCAUGCCUGCAGGUCGACUCUAGAAAACAUG”, the binding signal with PUM1 PUF domain R4-WAS is 2.5 log2 enrichment (interaction score); with PUM1 PUF domain R4-RGG, 2.44 log2 enrichment (interaction score); with PUM1 PUF domain R5-LHA, 2.04 log2 enrichment (interaction score); with PUM1 PUF domain R5-RRR it was 2.32 log2 enrichment (interaction score); with PUM1 PUF domain R8-KFF, 2.66 log2 enrichment (interaction score); with PUM1 PUF domain R8-HFV, 2.65 log2 enrichment (interaction score).

As for “GGCUAGAACUAGUGGAUCCCCCGGCGCCCGGCGGCUCGAGCCCGGGUAAGUGUAAAUUGUCUGCAUGCCGCCGGGCGCCAUGCCUGCAGGUCGACUCUAGAAAACAUG”, the binding signal in the assay with PUM1 PUF domain R1-YVR was 6.97 log2 enrichment (interaction score); in the assay with PUM1 PUF domain R1-KGV, 3.66 log2 enrichment (interaction score).

As to “GGCUAGAACUAGUGGAUCCCCCGGCGCCCGGCGGCUCGAGCCCGGGUAAGUGUAAAUCGUCUGCAUGCCGCCGGGCGCCAUGCCUGCAGGUCGACUCUAGAAAACAUG”, the binding signal in the assay with PUM1 PUF domain R1-QFR is 7.18 log2 enrichment (interaction score); with PUM1 PUF domain R1-KRK, 4.04 log2 enrichment (interaction score); in the assay with PUM1 PUF domain R1-YVR, 6.93 log2 enrichment (interaction score); in the assay with PUM1 PUF domain R1-KGV, 4.16 log2 enrichment (interaction score).

“GGCUAGAACUAGUGGAUCCCCCGGCGCCCGGCGGCUCGAGCCCGGGUAAGCGUAAAUAGUCUGCAUGCCGCCGGGCGCCAUGCCUGCAGGUCGACUCUAGAAAACAUG”: the binding signal in the assay with PUM1 PUF domain R8-TFR is 4.89 log2 enrichment (interaction score); with PUM1 PUF domain R8-RYE, 3.48 log2 enrichment (interaction score); with PUM1 PUF domain R8-KFF it was 2.98 log2 enrichment (interaction score); with PUM1 PUF domain R8-HFV it was 3.91 log2 enrichment (interaction score).

On to “GGCUAGAACUAGUGGAUCCCCCGGCGCCCGGCGGCUCGAGCCCGGGUAAGUGUACAUAGUCUGCAUGCCGCCGGGCGCCAUGCCUGCAGGUCGACUCUAGAAAACAUG”, for which the values for the binding signal with PUM1 PUF domain R4-WAS, in the assay with PUM1 PUF domain R4-RGG and with PUM1 PUF domain R4-EWH were 3.76 log2 enrichment (interaction score), 1.13 log2 enrichment (interaction score) and 2.99 log2 enrichment (interaction score), respectively.

“GGCUAGAACUAGUGGAUCCCCCGGCGCCCGGCGGCUCGAGCCCGGGUAAGUCUAAAUAGUCUGCAUGCCGCCGGGCGCCAUGCCUGCAGGUCGACUCUAGAAAACAUG”: the binding signal with PUM1 PUF domain R7-RSQ is 2.88 log2 enrichment (interaction score).

As for “GGCUAGAACUAGUGGAUCCCCCGGCGCCCGGCGGCUCGAGCCCGGGUAAGUGUCAAUAGUCUGCAUGCCGCCGGGCGCCAUGCCUGCAGGUCGACUCUAGAAAACAUG”, the binding signal in the assay with PUM1 PUF domain R5-RTR was 3.19 log2 enrichment (interaction score); in the assay with PUM1 PUF domain R5-LHA, 3 log2 enrichment (interaction score); in the assay with PUM1 PUF domain R5-RRR, 4.35 log2 enrichment (interaction score).

For the sequence “GGCUAGAACUAGUGGAUCCCCCGGCGCCCGGCGGCUCGAGCCCGGGUAAGUGUUAAUAGUCUGCAUGCCGCCGGGCGCCAUGCCUGCAGGUCGACUCUAGAAAACAUG”, the binding signal with PUM1 PUF domain R5-QPI is 3.43 log2 enrichment (interaction score); in the assay with PUM1 PUF domain R5-RTR it was 2.56 log2 enrichment (interaction score); with PUM1 PUF domain R5-LHA, 4.62 log2 enrichment (interaction score); with PUM1 PUF domain R5-RRR it was 4.33 log2 enrichment (interaction score).

Take “GGCUAGAACUAGUGGAUCCCCCGGCGCCCGGCGGCUCGAGCCCGGGUAAGUGUAUAUAGUCUGCAUGCCGCCGGGCGCCAUGCCUGCAGGUCGACUCUAGAAAACAUG”: the binding signal with PUM1 PUF domain R4-WAS is 4.67 log2 enrichment (interaction score).

Take “GGCUAGAACUAGUGGAUCCCCCGGCGCCCGGCGGCUCGAGCCCGGGUAAGGGUAAAUAGUCUGCAUGCCGCCGGGCGCCAUGCCUGCAGGUCGACUCUAGAAAACAUG”: the binding signal with PUM1 PUF domain R8-TFR is 2.97 log2 enrichment (interaction score); in the assay with PUM1 PUF domain R8-KFF, 2.27 log2 enrichment (interaction score).

With “GGCUAGAACUAGUGGAUCCCCCGGCGCCCGGCGGCUCGAGCCCGGGUAAGUGUAAGUAGUCUGCAUGCCGCCGGGCGCCAUGCCUGCAGGUCGACUCUAGAAAACAUG”, the results for the binding signal with PUM1 PUF domain R3-YRD, with PUM1 PUF domain R3-GRR and in the assay with PUM1 PUF domain R3-RSS were 3.85 log2 enrichment (interaction score), 0.8 log2 enrichment (interaction score) and 0.48 log2 enrichment (interaction score), respectively.

(Values after publication PMC8384837, “Expanding the binding specificity for RNA recognition by a PUF domain”.)
